MEKK2 mut-MEK5: signal of MEK5 binding to mutant human MEKK2 PB1 domain; bead flow cytometry, Alexa488-MEK5 binding to MEKK2 mutant; percent response, % at 10 µM; actives 0.35% (n = 290,000); in the data active = percent response above about 24%, passing the limit was not always enough
MEKK3 PB1 HTS: modulators (inhibitors or enhancers) of MEK5 binding to human MEKK3 PB1 domain | Q99759 | binding response (% of control), % at 10 µM | AID 1529 | bead-based flow cytometry, Alexa488-MEK5 binding to MEKK3; actives lie on both sides; 0 = blocked by unlabeled MEK5, 100 = vehicle | actives 1.4% (n = 290,000);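 active = binding response more than 3 SD above or below the average of its plate-row segment, actives on both sides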;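 note: Alexa488 bead fluorescence after subtracting the streptavidin-only scavenger bead signal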
PREPL inh: inhibits the human prolyl oligopeptidase-like enzyme; Q4J6C6; recombinant PREPL, fluorescence polarization activity-based probe; inhibition, % at 5.96 µM; actives 0.68% (n = 320,000); in the data active = inhibition above about 43%;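 note: 0% = enzyme with DMSO and 100% = wells lacking enzyme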
MEKK2wt PB1 HTS: raises or lowers MEK5 binding to wildtype human MEKK2 PB1 domain; bead flow cytometry, Alexa488-MEK5 binding to MEKK2 WT; actives lie on both sides; binding response (% of control), % at 10 µM; actives 1.1% (n = 290,000); AID 1531; in the data active = binding response below about 67% or above about 130%
UBC13 inh: blocks human UBC13 polyubiquitin chain formation; inhibition, % at 20 µM; P61088; TR-FRET; actives 0.47% (n = 330,000); in the data active = inhibition above about 45%, passing the limit was not always enough
Target sequence (P61088 whole entry, looked up): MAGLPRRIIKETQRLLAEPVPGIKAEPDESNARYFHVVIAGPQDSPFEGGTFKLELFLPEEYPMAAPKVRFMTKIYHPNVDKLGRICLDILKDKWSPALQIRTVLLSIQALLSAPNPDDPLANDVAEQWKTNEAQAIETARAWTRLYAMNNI
ATG4B inh: blocks human ATG4B protease cleavage of LC3 substrate | inhibition, % at 8.33 µM | ATG4B cleavage of LC3-PLA2, NBD-HPC fluorescence, 1 h | Q9Y4P1 | actives 0.51% (n = 340,000); in the data active = inhibition above about 40%
MEKK2wt confirm: raises or lowers MEK5 binding to wildtype human MEKK2, retest | bead flow cytometry, Alexa488-MEK5 binding to MEKK2 WT; actives lie on both sides | binding response (% of control), % at 10 µM | shares compounds with MEKK3 PB1 HTS | actives 2.4% (n = 5,900); in the data active = binding response below about 16% or above about 210%; inactive = in between
MEKK2mut confirm: signal of MEK5 binding to mutant human MEKK2, retest | shares compounds with MEKK3 PB1 HTS | bead flow cytometry, Alexa488-MEK5 binding to MEKK2 mutant | percent response, % at 10 µM | actives 2% (n = 5,900) | AID 1893; in the data active = percent response mostly above about 71%, no sharp cut-off; inactive = mostly below about 38%;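 note: higher means compound restores mutant binding toward wildtype level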
MEKK3 confirm: confirmation of inhibitors of MEK5 binding to human MEKK3 | shares compounds with MEKK3 PB1 HTS | bead flow cytometry, Alexa488-MEK5 binding to MEKK3; active compounds read low | binding response (% of control), % at 10 µM | actives 1.8% (n = 5,900) | AID 1894;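 active = binding response below 72% of control, or above a set upper limit, though filed actives all read lower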;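 note: 100% = DMSO only wells and 0% = binding blocked by excess unlabeled MEK5; lower values mean stronger disruption of MEK5 binding to MEKK3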
* hit, by the source's call; x = not tested or not shown; [ ] = remark or other dose. Shown are actives, neighbours in structure and some others; about 3.1% of the full set was active somewhere.

SMILES	MEKK2 mut-MEK5	MEKK3 PB1 HTS	PREPL inh	MEKK2wt PB1 HTS	UBC13 inh	ATG4B inh	MEKK2wt confirm	MEKK2mut confirm	MEKK3 confirm
CC1CC(C)CN(C(=O)COC(=O)c2cccc([N+](=O)[O-])c2)C1 (stereo unspecified)	-16	48*[inhibitor]	-9	50	-15	-6	100	-4	106
C=CCOc1ccc(/C=C2\SC(N3CCCCC3)=NC2=O)cc1	7	102	7	102	-1	-2	x	x	x
CC(C)(C)NC(=O)CCN(/N=C/c1ccccc1)C1=NS(=O)(=O)c2ccccc21	6	103	-2	102	-5	-3	x	x	x
CN(C)S(=O)(=O)c1cccc(NC(=O)Cc2ccc(-c3ccccc3)cc2)c1	2	107	18	109	-4	-2	x	x	x
NC(=O)CN1CCCN(S(=O)(=O)c2ccc(Br)cc2)CC1	-24	2.0*[inhibitor]	7	3.0*[inhibitor]	0	-13	100	-4	98
CN(CC(=O)Nc1ccc(F)cc1)C(=O)COC(=O)CCN1C(=O)C2CC=CCC2C1=O (stereo unspecified)	8	102	7	110	6	4	x	x	x
CN(C)CCn1nnc2c(=O)oc3ccccc3c21	-32	56*[inhibitor]	-5	x	4	0	101	1	102
CCC(C)(C)n1nnnc1CN(Cc1cc2cc(OC)ccc2[nH]c1=O)C1CCCC1	-9	82*[inhibitor]	6	88	1	-13	95	-2	98
COc1cccc(OC2OC3COC(C)(C)OC3C(O)C2NC(C)=O)c1 (stereo unspecified)	-2	77	4	96	4	-3	x	x	x
NC(=O)C1CCN(c2ncc(C(F)(F)F)cc2Cl)CC1	5	130*	2	114	-4	10	101	0	97
COCCNc1nnc(SCC(=O)Nc2sc3c(c2C(=O)c2ccccc2)CCCC3)s1	0	131*	25	106	7	0	99	-4	102
COC(=O)C1CCN(C(=O)COC(=O)C2CCN(S(=O)(=O)c3ccc(C)c(C)c3)CC2)CC1	x	x	3	x	1	-1	x	x	x
C=CCNC(=S)NNC(=O)c1ccc(OCCC)cc1	2	103	2	100	2	-1	x	x	x
CN(C)CCCN(C(=O)CCOc1ccccc1)c1nc2ccc(F)cc2s1	7	108	x	143*	x	-6	126	10	105
COc1ccc(C(=S)N2CCOCC2)cc1OS(=O)(=O)c1ccccc1[N+](=O)[O-]	-1	104	0	100	10	-11	x	x	x
CCOCCCNC(=O)C1CCN(S(=O)(=O)N2CC(C)CC(C)C2)CC1 (stereo unspecified)	-2	97	5	94	3	7	x	x	x
CCN1c2ccccc2-c2nc3ccccc3n2C1c1cccs1 (stereo unspecified)	-5	0.0*[inhibitor]	3	0.0*[inhibitor]	7	-1	104	0	105
CCOc1ccc(NC(=O)CN(C)C(=O)COc2cccc3c2OC(C)(C)C3)cc1OCC	x	x	3	x	15	-4	x	x	x
O=C(COc1ccccc1)NC(=S)Nc1cccc2cc(O)ccc12	4	105	12	104	-15	-12	x	x	x
CC(C)CC(=O)NC(=S)Nc1nc(-c2ccc(Cl)cc2)cs1	0	155*	0	104	2	15	102	0	100
COc1cc(OC)c2c(-c3ccccc3)cc(=O)oc2c1C(CC(=O)N1CCOCC1)c1ccc(N(C)C)cc1 (stereo unspecified)	1	102	4	99	3	-4	x	x	x
Cc1nnc(NC(=O)CCSc2ccc(Cl)cc2)s1	-5	90	1	95	11	-2	x	x	x
COc1ccc2c(c1)OC[C@H]1[C@@H]2N2C(=O)CNC(=O)[C@@]2(C)[C@H]1c1ccccc1	x	x	6	x	-2	-11	x	x	x
CCOC(=O)C(C(=O)OCC)c1cc(Br)c2noc3c2c1C(=O)c1ccccc1-3	-14	64*[inhibitor]	23	39*[inhibitor]	-110	-15	44	-25	68*

Screening data from PubChem.
